In the supplement of paper PMC6555819:

What was measured:
Assay in all cases: PBM binding z-score (relative to random genomic background probes); higher = stronger binding; sequences stand for … in GC…GCGATTGACAGCGTAGAATGAAGG
[1] = tested on: PPARg:RXRa DBDmut IVT, anti-RXR (DBD mutation: RXRa K156A/R161A, NR concentration 270 nM, RXRa partner concentration 90 nM)
Outline: (§1)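 Binding z-scores were set against random background probes. The data came from custom Agilent 4×180K protein-binding microarrays carrying double-stranded probes with 34-nt variable regions, incubated 1 h with ligand-free nuclear receptor dimers. Partner-specific antibodies detected binding, and scanned fluorescence was regression-normalized.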

[2] = tested on: PPARg:RXRa IVT, anti-PPARg (NR concentration 270 nM, RXRa partner concentration 90 nM)
Outline: as §1

[3] = tested on: PPARg DBDmut:RXRa IVT, anti-PPARg (DBD mutation: PPARg1 K132A/R137A, NR concentration 270 nM, RXRa partner concentration 90 nM)
Outline: as §1

[4] = tested on: PPARg DBDmut IVT, anti-PPARg (DBD mutation: PPARg1 K132A/R137A, NR concentration 270 nM)
Outline: as §1

[5] = tested on: PPARg homodimer (NR concentration 180 nM)
Outline: as §1

[6] = tested on: PXR:RXRa (NR concentration 270 nM, RXRa partner concentration 90 nM)
Outline: as §1

[7] = tested on: PXR homodimer (NR concentration 270 nM)
Outline: as §1

[8] = tested on: RARa:RXR (NR concentration 270 nM, RXRa partner concentration 90 nM)
Outline: as §1

[9] = tested on: RARa homodimer (NR concentration 270 nM)
Outline: as §1

[10] = tested on: RARb:RXRa (NR concentration 270 nM, RXRa partner concentration 90 nM)
Outline: as §1

[11] = tested on: RARb homodimer (NR concentration 270 nM)
Outline: as §1

[12] = tested on: RARg:RXRa (NR concentration 270 nM, RXRa partner concentration 90 nM)
Outline: as §1

[13] = tested on: RARg homodimer (NR concentration 270 nM)
Outline: as §1

[14] = tested on: RXRa DBDmut IVT, anti-RXR (DBD mutation: RXRa K156A/R161A, NR concentration 90 nM)
Outline: as §1

[15] = tested on: RXRa homodimer (NR concentration 180 nM)
Outline: as §1

[16] = tested on: THRa:RXRa (NR concentration 90 nM, RXRa partner concentration 90 nM)
Outline: as §1

[17] = tested on: THRa homodimer (NR concentration 90 nM)
Outline: as §1

[18] = tested on: VDR:RXRa (NR concentration 270 nM, RXRa partner concentration 90 nM)
Outline: as §1

[19] = tested on: VDR homodimer (NR concentration 270 nM)
Outline: as §1

Row | Sequence | PBM binding z-score [1] | PBM binding z-score [2] | PBM binding z-score [3] | PBM binding z-score [4] | PBM binding z-score [5] | PBM binding z-score [6] | PBM binding z-score [7] | PBM binding z-score [8] | PBM binding z-score [9] | PBM binding z-score [10] | PBM binding z-score [11] | PBM binding z-score [12] | PBM binding z-score [13] | PBM binding z-score [14] | PBM binding z-score [15] | PBM binding z-score [16] | PBM binding z-score [17] | PBM binding z-score [18] | PBM binding z-score [19]
1 | AATACAGGGTCACTAGGCTAGAGTAGGTACGAAT | 3.32 | 5.41 | 1.74 | 1.68 | 2.15 | 2.96 | 0.638 | 3.99 | 1.21 | 4.28 | 3.33 | 4.95 | 5.26 | 2.71 | 5.52 | 3.35 | 1.23 | 4.05 | 2.2
2 | AGTCAAAGTTCAGGACGAGGTAACATAAAGCACG | -0.187 | 1.85 | 1.18 | 0.12 | 2.12 | 3.37 | 1.47 | 3.33 | 0.906 | 4.15 | 3.26 | 4.89 | 4.71 | 3.19 | 3.25 | 3.73 | 1.55 | 3.13 | 2.24
3 | CCAACTGGGCCATTCAGAGGTCATTGATCATATG | 5.18 | 4.66 | 0.485 | -0.774 | 4.42 | 5.05 | 2.64 | 4.72 | 0.73 | 3.02 | 3.76 | 4.28 | 2.94 | 1.22 | 3.98 | 3.12 | 1.3 | 3.92 | 3.31
4 | CGAGACAGGTGAAAGGTAACTCAGTCTGGTACGC | 1.78 | 2.95 | 0.301 | -1.14 | 1.05 | 0.75 | -0.102 | 1.92 | -0.282 | 1.19 | 0.817 | 1.2 | 0.702 | -0.262 | 2.11 | 0.861 | -0.303 | 0.633 | -0.342
5 | ATCTCAAGGTAAAGATAGTTCAGTGAATGCAAAT | 0.21 | 0.461 | 0.586 | 1.27 | 0.584 | 2 | 1.05 | 0.797 | 0.976 | 1.16 | 0.976 | 1.03 | 1.11 | 0.292 | 0.564 | 1.53 | 0.311 | 1.37 | 0.351
6 | GGAACGACGGCATTCGAGTTGATAGCATGGCGAT | -0.236 | -0.897 | -0.871 | -0.489 | -1.13 | -0.589 | -0.529 | -0.766 | -0.761 | -1.24 | -1.09 | -0.451 | -0.127 | -0.144 | -0.39 | -0.124 | -1.19 | -0.42 | -0.259
7 | CGTCTAAGTTCAACTAAGGTAACGTAAAGCACGC | 0.256 | 0.683 | 0.378 | 0.759 | 1.95 | 5.04 | 4.82 | 3.08 | 1.48 | 4 | 3.13 | 4.18 | 4.79 | 4.84 | 3.54 | 4.95 | 2.6 | 4.12 | 4.24
8 | GATACAGGGTCCAGGCCAGAGTACGCGTATTGAT | -0.66 | -0.0913 | -0.12 | -0.0353 | 0.34 | -0.441 | -0.03 | -0.412 | -0.345 | 0.355 | 0.265 | 0.144 | 0.255 | -0.135 | 0.291 | -0.105 | -0.0572 | -0.0532 | 0.607
9 | ATATGTAGGTTAGCTGGGGTCATGCAGACTAGGC | 6.73 | 6.58 | 3.11 | 1.46 | 3.23 | 6.14 | 2.18 | 5.87 | 1.4 | 3.44 | 4.19 | 4.65 | 3.65 | 1.38 | 6.31 | 5.42 | 3.72 | 5.85 | 4.15
10 | AGAATGAGGATATACGTAGATCAGGGAAGAAAGT | -0.138 | -0.218 | 0.0706 | 0.805 | 0.0264 | -0.403 | -0.147 | -0.363 | 0.32 | -0.448 | -0.46 | 0.0404 | 0.424 | -0.474 | -0.0531 | 0.415 | -0.039 | -0.427 | -0.0995
11 | TAGCCTAGGTCAGATCGGGCCAGTATTCGCTATA | 0.568 | 1.66 | -0.683 | -1.02 | 0.109 | 1.28 | -0.946 | 0.894 | -0.762 | 3.14 | 2.1 | 2.86 | 3.71 | -0.442 | 1.37 | 4.14 | -0.138 | 0.465 | -0.518
12 | ATACCAAGGTGATCGTGAGGTCGATGATACTAAC | 0.508 | 1.52 | 0.609 | 0.528 | 0.828 | 1.91 | 0.391 | 1.9 | 0.262 | 1.55 | 1.82 | 2.16 | 1.22 | 0.391 | 1.36 | 3.09 | 1.95 | 1.9 | 1.21
13 | GCAGACAGGGGAAACGCAGGTAACTCAGGGTGGC | -0.682 | -0.536 | 0.0572 | -0.175 | -1.42 | -0.626 | -0.571 | -0.366 | -1.03 | -0.337 | -0.497 | -0.368 | -0.487 | -0.47 | -0.164 | 0.986 | -0.308 | -0.768 | -0.688
14 | TAGCCTAGGGCAGATCGGGCCAGTATACGCTATA | -0.53 | -0.145 | -0.91 | -1.38 | -0.781 | -0.394 | -0.7 | 0.406 | -1.26 | 0.79 | -0.161 | 0.171 | 0.578 | -1.17 | -0.16 | 2.16 | -1.07 | -0.562 | -0.532
15 | AGAACGAGGTTACCAAAGATCAGGGAAACGCTTG | 2.75 | 2.7 | 0.297 | 0.837 | 0.438 | 1.41 | -0.605 | 1.66 | -0.278 | 2.02 | 0.645 | 1.94 | 1.91 | 0.737 | 2.66 | 2.31 | 0.23 | 1.32 | 0.242
